# High-throughput results deposited in PubChem BioAssay by National Center for Advancing Translational Sciences (NCATS).
# Hits are enriched below; roughly 8.7% of the tested compounds scored in any of these assays.
# BAZ2B block: blocks human BAZ2B | Q9UIF8 | AlphaScreen BAZ2B-H3K14Ac peptide displacement | Potency, µM (titrated, usually from 114 µM), for the others: at the highest dose activity change, negative = inhibition, actives largely listed as inhibitors | actives 4.4% (n = 360,000) | AID 504333; also: % is scaled to controls: 0 for no effect and ±100 for the full control effect; nearly all actives have a fitted effect of over 60% in size
#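 AlphaScreen displacement: compounds (up to 110uM) incubated 30 min at room temperature with a preformed 50 nM BAZ2B/50 nM biotinylated H3K14Ac peptide complex in PBS pH 7.4 with Tween-20. Donor and acceptor beads at 10 ug/mL final added, 20 min light-protected before reading.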
# G9a inh: G9a (human) methyltransferase inhibition | Q96KQ7 | G9a H3K9 monomethylation, AlphaScreen, 2 h | Potency, µM (series often up to 102 µM), inactives show at the top dose activity, negative = inhibition, most hits filed as inhibitors | actives 8.8% (n = 350,000); also: % is scaled to controls: 0 for no effect and ±100 for the full control effect; nearly all actives have a fitted effect of over 75% in size
#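 AlphaScreen detection with an anti-monomethyl H3K9 antibody quantified product after a 2 h room-temperature reaction containing 500 nM biotinylated H3K9 peptide, 20 µM SAM and 20 nM enzyme, which had been preincubated 15 min with compound.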
# ALOX12 inh: ALOX12 (human) lipoxygenase inhibition; P18054; Potency, µM (titrated, usually from 108 µM), inactives show at the top dose activity change, negative = inhibition, actives largely listed as inhibitors; purified 12hLO, xylenol orange hydroperoxide absorbance; actives 1.1% (n = 580,000); also: % is scaled to controls: 0 for no effect and ±100 for the full control effect
#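 Purified human 12hLO (150 nM final) in 25 mM Hepes, 0.01% Triton X-100, pH 7.0 was preincubated 15 min at room temperature with compound. Then 40 uM arachidonic acid was added, 30 min. Hydroperoxide was read by Fe-XO absorbance ratio 573/405 nm.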
# Sfp inh: inhibitors of Bacillus subtilis Sfp phosphopantetheinyl transferase; Potency, µM, for the others: largest response in the series, negative = inhibition, actives largely listed as inhibitors; AID 1490; Biochemical Sfp PPTase activity, qHTS; actives 3.5% (n = 310,000);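 also: the enzyme is Sfp with the accession as filed and its product quenches rhodamine fluorescence; 0% = enzyme reaction without inhibitor and -100% = no enzyme wells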
#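 After 15 min at room temperature with compound, 15 nM Sfp received 5 uM rhodamine-CoA plus 12.5 uM BHQ-2-ybbR (50 mM Hepes pH 7.6, 10 mM MgCl2). Rate came from the fluorescence difference over 30 min, ex 525/em 598 nm.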
# JMJD2A Tudor inh: inhibitors of human JMJD2A Tudor domain | O75164 | AlphaScreen JMJD2A-Tudor / H3K4me3 peptide binding | Potency, µM (series often up to 114 µM), for inactives: at the top dose activity change, negative = inhibition, most hits filed as inhibitors | actives 4.4% (n = 390,000); also: % is scaled to controls: 0 for no effect and ±100 for the full control effect; nearly all actives have a fitted effect of over 50% in size
# Target sequence (O75164 whole entry, looked up, the tested form may be a part): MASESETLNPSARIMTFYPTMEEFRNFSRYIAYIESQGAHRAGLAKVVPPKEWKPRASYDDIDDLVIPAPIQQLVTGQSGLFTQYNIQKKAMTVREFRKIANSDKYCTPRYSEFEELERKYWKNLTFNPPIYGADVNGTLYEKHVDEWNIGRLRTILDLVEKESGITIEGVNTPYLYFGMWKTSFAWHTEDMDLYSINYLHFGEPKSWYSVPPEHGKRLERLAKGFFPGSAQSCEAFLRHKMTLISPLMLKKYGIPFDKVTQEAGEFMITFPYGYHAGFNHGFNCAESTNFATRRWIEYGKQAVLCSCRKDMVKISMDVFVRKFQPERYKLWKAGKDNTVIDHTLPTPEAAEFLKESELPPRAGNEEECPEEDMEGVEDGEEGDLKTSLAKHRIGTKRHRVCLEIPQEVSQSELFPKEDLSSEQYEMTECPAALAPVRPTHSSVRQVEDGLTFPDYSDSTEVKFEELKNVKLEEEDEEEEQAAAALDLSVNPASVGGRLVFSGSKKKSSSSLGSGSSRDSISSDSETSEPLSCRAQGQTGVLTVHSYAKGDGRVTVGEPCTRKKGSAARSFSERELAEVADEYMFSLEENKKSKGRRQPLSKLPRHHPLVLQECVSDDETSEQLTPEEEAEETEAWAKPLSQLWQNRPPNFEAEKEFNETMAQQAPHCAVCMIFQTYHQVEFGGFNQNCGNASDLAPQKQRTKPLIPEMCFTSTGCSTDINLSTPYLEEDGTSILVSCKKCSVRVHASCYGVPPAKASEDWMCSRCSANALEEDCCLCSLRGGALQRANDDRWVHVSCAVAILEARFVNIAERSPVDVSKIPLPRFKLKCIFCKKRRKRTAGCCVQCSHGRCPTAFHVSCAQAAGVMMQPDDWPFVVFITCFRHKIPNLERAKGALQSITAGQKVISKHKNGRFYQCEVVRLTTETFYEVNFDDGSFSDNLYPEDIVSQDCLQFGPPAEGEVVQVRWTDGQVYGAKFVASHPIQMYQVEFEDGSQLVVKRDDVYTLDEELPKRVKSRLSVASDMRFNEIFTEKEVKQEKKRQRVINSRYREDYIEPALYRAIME
# HP1b chromo inh: HP1-beta chromodomain-methylated histone interaction inhibition; AlphaScreen HP1-beta / biotin-H3K9me3 peptide binding; P83916; actives 0.56% (n = 390,000); Potency, µM (highest dose often 114 µM), inactives show top-dose activity change, negative = inhibition, hits mostly inhibitors; also: nearly all actives have a fitted effect of over 70% in size
#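 HP1-beta protein (50 nM final) preincubated 30 min at room temperature with biotinylated H3(1-18)K9me3 peptide (50 nM) in PBS pH 7.4, 0.01% Tween-20, then compound added for 30 min. AlphaScreen streptavidin donor/nickel chelate acceptor beads (10 ug/mL final), 30 min dark, luminescence read.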
# The depositor's hits bear a star; ? = inconclusive; nt = no result given; [ ] = another dose, or the depositor's remark. Calls follow the shape of the dose curve; as a rule, active = well fitted curve in the direction sought with a large enough effect; inconclusive = small, poorly fitted or top-dose-only effect, or another doubt; inactive = no such curve, though single readings can be large; an effect the other way counts as inactive or inconclusive. Potency is read from the fitted curve at half-maximal effect.
SMILES,BAZ2B block,G9a inh,ALOX12 inh,Sfp inh,JMJD2A Tudor inh,HP1b chromo inh
CCCn1nnc(NC(=S)NC(=O)Cc2ccccc2)n1,-1%,32µM*,?,-14%,-1%,22%
Fc1ccc(C2CC(c3ccc(F)cc3)n3ncnc3N2)cc1 (stereo not drawn),-32%,-20%,0%,-2%,-27%,17%
COc1ccccc1N1CC(C(=O)Nc2nnc(SCc3ccccn3)s2)CC1=O (stereo not drawn),-37%,?,-3%,-14%,-12%,24%
CN(C)CCN(C(=O)C1CCCCC1)c1nc2cc3c(cc2s1)OCCO3,nt,nt,-19%,nt,nt,nt
Cc1cc(=O)n(CC(=O)O)c2ccccc12,-6%,2%,-2%,4%,-6%,45%
Cc1occc1C(=O)Nc1sccc1C(N)=O,?,nt,-7%,1%,-32%,31%
O=C(O)CCCCCN1C(=O)CCC1=O,-22%,22%,0%,9%,-5%,59%
COc1ccc(CCCC(=O)NC2CCCCC2C)c(C)c1 (stereo not drawn),?,8%,8.9µM*,4%,-15%,16%
CC(C)OC(=O)c1c(N)sc2c1CCCC2,nt,nt,?,nt,?,-36%
Cc1cccc(N(Cc2ccccc2)C(=O)CCl)c1,6%,9%,?,5%,18%,61%
COc1ccc(N=C2SCC(c3ccc(C)cc3)=NN2CCO)cc1,?,50µM*,?,-8%,-34%,-10%
CC(C)CC(NC(=O)c1ccc(-c2ccccc2)cc1)C(=O)O (stereo not drawn),nt,nt,-10%,nt,nt,nt
CCN(CC)Cc1nc(C2(O)CCN(C3CCC(F)(F)CC3)CC2)cs1,nt,nt,-19%[176 µM],nt,nt,nt
N#Cc1ccccc1CN1CCN(c2oc(C3CC3)nc2C#N)CC1,nt,nt,12%,nt,nt,nt
CCN1CCC(=NNC(=O)c2ccco2)CC1,7%,45µM*,3%,-18%,5%[11.4 µM],72%
COc1ccc(C(=S)N2CCOCC2)cc1OC(=O)c1cc(OC)c(OC)c(OC)c1,?,7.9µM*,?,45µM*,?,?
COc1ccc2[nH]c(C(=O)NCCN3CCCCC3)cc2c1,-15%,56µM*,nt,-2%,-34%,15%
COc1cccc(OCc2cc(C(=O)NC3CCOC(C)(C)C3)n[nH]2)c1 (stereo not drawn),nt,nt,3%,nt,nt,nt
Cc1noc2c(N3CCN(Cc4ccccc4)CC3)cc(-c3cccnc3)nc12,nt,nt,9%[176 µM],nt,nt,nt
Cc1ccc(NC(=O)C2(CCO)CCN(c3ncccn3)C2)cc1 (stereo not drawn),nt,nt,31%,nt,nt,nt
Cc1ccc(Nc2nc(-c3ccc(S(=O)(=O)N4CCCC4)cc3)cs2)cc1C,?,45µM*,-23%,-19%,?,0%
CN(C)CCOC1c2ccccc2C=Cc2ccccc21,nt,nt,5%,nt,-18%,28%
CCn1c(SCC(=O)N2c3ccccc3Sc3ccccc32)nnc1-c1ccco1,?,6.3µM*,?,?,?,-7%
Brc1ccccc1OCCCN1CCCC1,?,nt,?,-15%,10µM*,?
Cc1nn(CC(=O)OC(C)C(=O)Nc2ccccc2[N+](=O)[O-])c(C)c1[N+](=O)[O-] (stereo not drawn),5%,79µM*,4%,-11%,-15%,-7%
SMILES,BAZ2B block,G9a inh,ALOX12 inh,Sfp inh,JMJD2A Tudor inh,HP1b chromo inh
CC(C)CCn1c(SCC(=O)Nc2ccccc2C(F)(F)F)nc2nccnc2c1=O,79µM*,6.3µM*,?,?,-27%,12%
CCOc1ccc(-n2nc3ccc(NC(=O)CC)cc3n2)cc1,-26%,35µM*,32%,-1%,?,-6%
Cc1ccc(C)c(Nc2nc(N)c3ccccc3n2)c1,-22%,50µM*,?,6%,-7%,23%
Cc1cc(N=Cc2cc(Br)ccc2O)no1,-3%,-21%[59 µM],?,-11%,-15%,23%
COc1ccc(CNC(=O)[C@@H]2Cc3c[nH]c4cccc(c34)[C@H](CC(C)C)N2)cc1,nt,nt,13%[176 µM],nt,nt,nt
CN(Cc1cccc(F)c1)C(=O)NC1CCCC(C(F)(F)F)C1 (stereo not drawn),nt,nt,-41%,nt,nt,nt
COc1ccc(-c2nc(C)sc2C)cc1,3%,?,?,11%,32µM*,?
Cc1cnc(=O)[nH]c1SCc1ccc(C(F)(F)F)cc1,0%,-1%[59 µM],5%,3%,2%,35%
COc1ccc2c(c1)CC/C(=C/c1ccco1)C2=O,35µM*,?,?,-4%,-34%,?
COCc1cc(C)nc(OCC(=O)N/N=C/c2cccc(OC)c2)c1C#N,-3%,1%[59 µM],27%,2%,-10%,53%
CC(=O)N[C@H]1C[C@@H](Cc2cc(CN3CCCCC3)on2)C1(C)C,nt,nt,-3%[176 µM],nt,nt,nt
O=C(O)c1ccc2c(c1)C(=O)N(c1ccccc1-c1ccccc1)C2=O,?,-39%[59 µM],36%,19%,0%,43%
COc1ccc(/C=N/n2cnn(Cc3ccccc3Cl)c2=S)cc1OC,-28%,40µM*,-19%,?,-26%,?
COc1ccccc1-c1nnc(SCc2nnc(C)o2)n1CCc1ccccc1,nt,nt,4%,nt,nt,nt
CC(=O)N1c2ccccc2NC2=C(C(=O)CCC2)C1c1ccco1 (stereo not drawn),?,?,12%,25µM*,-13%,4%
CCCOc1ccc(C[N+](C)(C)C)cc1C[N+](C)(C)C,nt,nt,63µM*,nt,nt,nt
O=C(O)c1ccc(CSc2nc3ccccc3[nH]2)cc1,-4%,-18%,0%,7%,-1%,65%
COc1ccc(Cl)cc1Nc1nc(-c2sc(NC(=O)c3ccccc3)nc2C)cs1,56µM*,35µM*,nt,3%,nt,nt
O=C(Nc1ccc(S(=O)(=O)NCc2ccco2)cc1)c1cccc(F)c1,-29%,56µM*,12%,20%,-20%,-16%
CCc1ccc(C2CC(=O)NC(SCC(=O)OC(C)C)=C2C#N)cc1 (stereo not drawn),12%,?,-14%,6%,-12%,60%
S=C(Nc1ccccc1)N1CCOCC1,-11%,-24%,1%,-21%,6%,42%
